The record followed here is PubChem BioAssay AID743293 (Broad Institute, 2014).

This experiment addresses Caspase-9 (Homo sapiens) (UniProt P55211). The experiment in a line: inhibitors of purified CASP9 protease – biochemical, fluorescence, plate reader, cherry-picked samples, selectivity assay for caspase-6 inhibitor project, dose response (AID 743293).

Measured potencies and affinities stand elsewhere. The source made the active and inactive calls.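 How the source made its calls: active means compounds lowering fluorescence with a fitted half-maximal concentration at or below a set limit tied to top dose; inconclusive means flat curve with 30 to 70% inhibition, or poor fit; inactive means the rest.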

Sequence of Caspase-9 (Homo sapiens) (P55211 whole entry, looked up): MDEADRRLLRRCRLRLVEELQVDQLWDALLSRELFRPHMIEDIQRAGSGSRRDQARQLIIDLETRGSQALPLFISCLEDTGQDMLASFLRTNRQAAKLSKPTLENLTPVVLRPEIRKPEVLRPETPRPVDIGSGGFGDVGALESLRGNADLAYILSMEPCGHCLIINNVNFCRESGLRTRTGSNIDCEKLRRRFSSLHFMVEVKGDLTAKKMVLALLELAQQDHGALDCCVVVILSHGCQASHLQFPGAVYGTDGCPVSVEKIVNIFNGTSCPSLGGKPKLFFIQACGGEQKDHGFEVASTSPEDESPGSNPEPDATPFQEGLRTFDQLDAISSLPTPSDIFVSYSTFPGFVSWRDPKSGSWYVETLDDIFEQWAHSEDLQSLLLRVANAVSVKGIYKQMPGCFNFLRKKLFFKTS

In the case of `C/C(CC(=O)N1CCCC1)=N\NC(=O)c1cc2ccccc2cc1O`, the outcome was inactive. To `Cc1c(CCC(=O)O)c(=O)oc2c(C)c(OCc3ccccc3Cl)ccc12` belongs “inactive”. Consider `O=C(O)CCc1ccc(-c2ccc(Br)cc2)n1CC(=O)O`, for which the molecule was called inactive. `CN(CC(=O)Nc1ccccc1Cl)C(=O)COC(=O)c1ccc([N+](=O)[O-])s1`: the molecule was classed as inactive. To `COc1ccc(C(=O)OCC(=O)Nc2ncc([N+](=O)[O-])s2)cc1OC` belongs “inactive”. With `O=c1c(O)cccc2cc(O)c(O)c(O)c12` the entry was “inactive”. With `COc1ccc([N+](=O)[O-])cc1NC(=O)CCS(=O)(=O)c1ccc(Br)cc1` the entry was “inactive”; with `O=c1c(CO)cc(CO)cc(CO)c1O`, “inactive”; with `Cn1cnnc1SCC(=O)Nc1ncc([N+](=O)[O-])s1`, “inactive”. `O=C(O)Cc1ccc(-n2cccc2)cc1`: the call was inactive. For the molecule `O=c1oc2ccccc2c2oc3cc(O)c(O)cc3c12`, the result was inactive. To `Cc1cc(C=O)c(C)n1-c1cc(C(=O)O)cc(C(=O)O)c1` belongs “inactive”; to `Oc1cc(O)cc(C=Cc2ccc(O)c(O)c2)c1`, “inactive”; to `Oc1cc2c(cc1O)[C@H]1c3ccc(O)c(O)c3OC[C@@]1(O)C2`, “inactive”.

Take `CCCN(C(=O)c1cccc(-n2cccc2)c1)c1c(N)n(Cc2ccccc2)c(=O)[nH]c1=O`: the call was inactive. Regarding `CCOC(=O)[C@H](Cc1c[nH]c2ccccc12)NC(=O)CN=[N+]=[N-]`, the molecule was called inactive. With `CC(C)(C)c1ccc(NC(=O)COC(=O)c2ccc([N+](=O)[O-])s2)cc1` the entry was “inactive”; with `O=c1oc(-c2ccccc2)nc2sc3c(c12)CCC3`, “inactive”. With `CO[C@H]1CN(C)C(=O)c2cc(NC(C)=O)ccc2OC[C@@H](C)N(C(=O)CC2CC2)C[C@H]1C` the entry was “inactive”; with `Cc1ccc(NC(=O)CN(C)C(=O)c2cccc(-n3cccc3)c2)cc1`, “inactive”. With `[O-][n+]1onc2c1CCc1c-2nn(-c2ccccc2Cl)[n+]1[O-]` the entry was “inactive”; with `Cc1ccc(S(=O)c2ccc([N+](=O)[O-])c3nonc23)cc1` (stereo not given), “inactive”; with `Nc1ccc(Nc2ccccc2)c(S(=O)(=O)O)c1`, “inactive”. On to `Cc1ccc(S(=O)(=O)Nc2csc(C)c2C(=O)O)cc1`, for which the molecule was called inactive.

Take `O=C(O)C1CCCCC1C(=O)Nc1cccc(Br)c1` (stereo not given): the molecule was called inactive. To `CCOc1ccc2nc3cc(NCc4ccc(OC)cc4)ccc3c(N)c2c1` belongs “inactive”; to `COc1ccc(NS(=O)(=O)c2ccc3c(c2)[C@H]2C=CC[C@H]2[C@@H](c2ccc(C(=O)O)cc2)N3)cc1`, “inactive”; to `O=C(O)C1Nc2c(Cl)cc(Cl)c(Cl)c2C2C=CCC12` (stereo not given), “inactive”.

As for `O=C(Nc1ccc2nc3n(c(=O)c2c1)CCCCC3)c1c(F)ccc([N+](=O)[O-])c1F`, the call was inactive. As for `O=C1CN(C(=O)COC(=O)c2ccc([N+](=O)[O-])s2)c2ccccc2N1`, the result was inactive.
